# Data from article PMC4336329 (PLoS ONE, 2015).
# Out of some 310,000 compounds screened, about 14,000 (4.5%) showed an effect of 50% or more. Effects have a minus sign here. Shown is part of a subset that was picked to be rich in strong results.
# Target: human ether-à-go-go-related gene (hERG) potassium channel (human, UniProt Q12809)
# Assay: primary screen, population patch clamp on CHO cells stably expressing hERG; higher = less effect of the substance
# 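Also: peak tail current of the secondary pulse compared with the same well before compound.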
# Sequence of human ether-à-go-go-related gene (hERG) potassium channel (Q12809 whole entry, looked up): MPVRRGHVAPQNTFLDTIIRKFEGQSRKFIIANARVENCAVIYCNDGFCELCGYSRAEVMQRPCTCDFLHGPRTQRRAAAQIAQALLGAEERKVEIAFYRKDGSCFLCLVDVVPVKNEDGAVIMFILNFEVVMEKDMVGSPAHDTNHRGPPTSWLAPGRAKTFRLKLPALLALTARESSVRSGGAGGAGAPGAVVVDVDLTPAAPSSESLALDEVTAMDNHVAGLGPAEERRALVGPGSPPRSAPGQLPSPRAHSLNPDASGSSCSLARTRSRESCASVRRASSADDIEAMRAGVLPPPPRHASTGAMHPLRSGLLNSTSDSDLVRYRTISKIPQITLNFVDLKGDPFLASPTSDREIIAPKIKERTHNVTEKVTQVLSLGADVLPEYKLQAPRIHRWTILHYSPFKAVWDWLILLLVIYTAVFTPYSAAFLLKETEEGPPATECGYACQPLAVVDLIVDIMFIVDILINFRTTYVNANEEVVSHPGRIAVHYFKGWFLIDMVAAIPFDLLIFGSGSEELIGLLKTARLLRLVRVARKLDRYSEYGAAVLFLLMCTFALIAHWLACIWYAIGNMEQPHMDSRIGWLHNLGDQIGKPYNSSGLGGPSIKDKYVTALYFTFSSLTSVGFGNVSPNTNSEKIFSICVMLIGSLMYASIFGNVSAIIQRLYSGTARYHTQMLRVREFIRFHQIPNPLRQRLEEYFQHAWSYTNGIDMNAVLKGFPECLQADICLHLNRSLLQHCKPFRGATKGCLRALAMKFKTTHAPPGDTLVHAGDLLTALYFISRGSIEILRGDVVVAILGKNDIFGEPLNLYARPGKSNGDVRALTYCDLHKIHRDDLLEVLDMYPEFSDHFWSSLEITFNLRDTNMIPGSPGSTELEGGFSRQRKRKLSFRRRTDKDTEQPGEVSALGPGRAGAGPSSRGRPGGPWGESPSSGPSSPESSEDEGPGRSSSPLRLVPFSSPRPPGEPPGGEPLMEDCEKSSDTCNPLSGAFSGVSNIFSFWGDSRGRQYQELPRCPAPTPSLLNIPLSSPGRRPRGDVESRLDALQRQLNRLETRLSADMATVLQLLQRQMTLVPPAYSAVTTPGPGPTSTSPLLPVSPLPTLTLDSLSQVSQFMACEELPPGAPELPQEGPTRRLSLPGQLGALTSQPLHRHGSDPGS
row,SMILES,"hERG current change (%, negative = inhibition) at 10uM"
1,COc1ccc(NC(=S)NC(NC(=O)CCl)C(Cl)(Cl)Cl)c([N+](=O)[O-])c1 (stereo not drawn),17.2%
2,COC(=O)c1c(N2C(=O)[C@H]3[C@@H](C2=O)[C@]2(C(=O)Nc4c2ccc(C)c4C)N2CCC[C@@H]32)sc(C)c1C,15.4%
3,O=C(CCN1CCN(c2ccccc2)CC1)N/N=C/c1ccc([N+](=O)[O-])o1,-73.4%
4,Cc1ccc(C(=O)NCCNC(=O)COc2ccccc2Cl)cn1,6.95%
5,CC(O)CNc1nc2c(c(=O)n(C)c(=O)n2C)n1Cc1cccc(C(F)(F)F)c1 (stereo not drawn),-12.9%
6,CCn1cc(CN2CCC(C(=O)Nc3ccc(Oc4cccnc4)cc3)CC2)cn1,-19%
7,Cc1cc(C)nc(-n2nc(C)cc2NC(=O)CN2CCc3ccccc3C2)n1,-68.7%
8,COc1ccc(C(=O)C(C)OC(=O)c2nc3nccc(C)n3n2)cc1 (stereo not drawn),2.98%
9,COc1cccc(OC)c1CN1CCCC(C(=O)c2cccc(Cl)c2)C1 (stereo not drawn),-69%
10,O=C(CN1C(=O)S/C(=C\c2ccccc2)C1=O)Nc1cc([N+](=O)[O-])ccc1O,6.11%
11,O=C1N=C(N2CCN(c3ccccc3)CC2)S/C1=C/c1ccco1,-53.8%
12,CCOC(=O)CN1C(=O)COc2ccc(Cl)cc21,19.2%
13,O=C(c1cc([N+](=O)[O-])ccc1N1CCOCC1)N1CCN(c2ccc([N+](=O)[O-])cc2)CC1,-79.8%
14,COc1ccc(C(=O)CCN2CCC(C)CC2)cc1.Cl,-30%
15,O=C(CN(Cc1ccco1)C(=O)c1ccc(Cl)cc1)Nc1c(Cl)cc(Cl)cc1Cl,7.76%
16,COc1cccc(OCC(O)CN2CCC(C)CC2)c1.Cl (stereo not drawn),-12.3%
17,COc1ccc(OC)c(CN2CCN(S(=O)(=O)c3ccc(NC(C)=O)cc3)CC2)c1.O=C(O)C(=O)O,-3.01%
18,COc1ccccc1OCCn1c(C)c(C=O)c2ccccc21,-2.11%
19,Cc1cccc(NC(=O)CN2CCN(C(=O)CNC(=O)Cc3cccc4ccccc34)CC2)c1C,-57.4%
20,COc1cccc(NC(=O)C2CCN(Cc3cnn(-c4ccccc4)c3-n3cccc3)CC2)c1,-45.5%

row,SMILES,"hERG current change (%, negative = inhibition) at 10uM"
1,O=C(CC1SC(N2CCCCC2)=NC1=O)Nc1cccc(C(F)(F)F)c1 (stereo not drawn),12.3%
2,COc1ccccc1N(C)S(=O)(=O)c1ccc(C(=O)Nc2nccs2)cc1,-30.5%
3,O=C(c1ccc(NS(=O)(=O)c2ccccc2)cc1)N1CCN(Cc2ccc3c(c2)OCO3)CC1,-63.8%
4,COc1ccc(C(=O)NCCCn2ccnc2)cc1.Cl,-5.63%
5,CNC(=O)c1c(NC(=O)c2ccc(S(=O)(=O)N3CCCCC3C)cc2)sc2c1CCN(C)C2 (stereo not drawn),-3.92%
6,CCCN(CCC)Cc1cc2ccccc2c2c1COC2,-29%
7,COc1ccc(N2C(=O)C3C(c4ccc(OC)cc4O)NC(Cc4ccccc4)(C(=O)O)C3C2=O)cc1 (stereo not drawn),19.5%
8,CCN(CC)S(=O)(=O)c1ccc(NCc2ccccc2)nc1,-11.3%
9,CCOC(=O)c1cnc2ccc(OCC)cc2c1NCc1ccccc1OC,4.45%
10,O=C(c1ccco1)N1CCN(C(=O)c2ccc(CS(=O)c3ccc(F)cc3)o2)CC1 (stereo not drawn),11.8%
11,O=C(CCCC(=O)N1CCN(c2cccc(Cl)c2)CC1)c1ccccc1,-44.2%
12,COCCCNc1nc2ccccc2nc1NS(=O)(=O)c1ccc(C)cc1,-8.35%
13,O=C(CN1C(=O)NC2(CCc3ccccc32)C1=O)c1ccccc1 (stereo not drawn),15.1%
14,O=C(C1=C[C@@H](c2coc3ccccc3c2=O)C[C@@H](OCc2ccc(CO)cc2)O1)N1CCN(Cc2ccc3c(c2)OCO3)CC1,-66.1%
15,Cc1cc(Cl)c(S(=O)(=O)NCc2cccnc2)cc1OCC(=O)NC1CCCCC1,-53.2%
16,Cc1ccc(C(=O)NNC(=O)/C=C\C(=O)O)cc1,6.41%
17,CCOC(=O)c1cnc2ccc(C)cc2c1Sc1ccccc1C(=O)OC,-2.26%
18,Fc1ccccc1N1CCN(Cc2ccc3c(c2)OCO3)CC1,-26.8%
19,Brc1ccccc1OCCCCN1CCCCC1,-39.1%
20,Cn1c(=O)c([N+](=O)[O-])c(NCC2CCCO2)c2ccccc21 (stereo not drawn),0.511%

row,SMILES,"hERG current change (%, negative = inhibition) at 10uM"
1,C=CCN(c1ccccc1)S(=O)(=O)c1cccc(C(=O)Nc2ncccc2O)c1,8.35%
2,Oc1ccc(-c2cccc(-c3ccc(O)cc3)n2)cc1,15.5%
3,CCCCCn1c(NC(=O)c2ccco2)c(C(=O)OCC)c2nc3ccccc3nc21,-80.4%
4,Cn1c(N)c(C(=O)COC(=O)c2ccco2)c(=O)n(C)c1=O,5.09%
5,Cc1c(CC(=O)NCCCO)c(=O)oc2cc3c(cc12)CCC(C)(C)O3,17.6%
6,CC(=O)Nc1ccc(NC2=CC(=O)c3ccccc3C2=O)cc1,11.6%
7,C=CCN(C(=O)C1CC(=O)N(C2CCCC2)C1)c1nc(-c2ccc(S(C)(=O)=O)cc2)cs1 (stereo not drawn),-47.1%
8,O=C(O)CCC(C(=O)O)n1c(O)c(C2=c3ccccc3=NC2=O)sc1=S (stereo not drawn),20.5%
9,CCOc1ccccc1NC(=O)CSc1nnc2ccc(-c3cccnc3)nn12,-25.8%
10,O=C1CC2(CCN(C(=O)c3ccc(Cl)cc3)CC2)Oc2ccccc21,-87.8%
11,O=C(O)C(=O)O.c1ccc(OCCN2CCN(C(c3ccccc3)c3ccccc3)CC2)cc1,-14.6%
12,CCOC(=O)c1c(C)[nH]c(C)c1C(=O)COC(=O)c1nc2nccc(C)n2n1,24.8%
13,CCCCCCNC(=O)C(C(=O)OCC)C1CCCCC1 (stereo not drawn),-4.59%
14,Cc1ccc(-c2csc(N3CCN(c4cc5c(cc4Cl)nc(-c4ccncc4)n5CCOCCO)CC3)n2)cc1,4.81%
15,COc1ccccc1NC(=O)c1ccc(Br)c(S(=O)(=O)N2CCCC2)c1,-2.36%
16,CCOC(=O)Cc1csc(NC(=O)CCNS(=O)(=O)c2ccc3c(c2)CCC(=O)N3)n1,9.62%
17,Cc1c(CNCCc2ccccc2)c(C(=O)O)c(C)n1-c1ccccc1,12.1%
18,O=[N+]([O-])c1ccc(N2CCN(CCO)CC2)cc1Sc1nc2ccccc2[nH]1,-12.4%
19,CCOC(=O)CN1C(=O)/C(=C/c2ccc(Cl)cc2)Oc2ccccc21,2.31%
20,C/C=C(/C)C(=O)O[C@@H]1c2c(ccc3ccc(=O)oc23)OC(C)(C)[C@@H]1OC(=O)/C(C)=C\C,-8.07%
